These results are taken from PubChem BioAssay (EPA / NIEHS).

Read-out in test [1]: Monocyte Chemoattractant Protein-1 (MCP1), CCL2 (gene 6347)
Description: BSK_SAg_MCP1: BioMAP Diversity Plus: SAg Assay for Monocyte Chemoattractant Protein-1 (MCP1) Biomarker Activity (AID 2283090). The note with it: primary human HUVEC with PBMC; actives raise or lower the signal. In outline: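 Values derive from bidirectional fitting of ELISA-measured MCP1 against DMSO controls. Readings were taken 24 h after dosing human vascular endothelial cells co-cultured with peripheral blood mononuclear cells under superantigen stimulation.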

Read-out in test [2]: E-selectin (Homo sapiens) (UniProt P16581)
Description: BSK_SAg_Eselectin: BioMAP Diversity Plus: SAg Assay for Eselectin Biomarker Activity (AID 2283091). To be noted: primary human HUVEC with PBMC; actives raise or lower the signal. In outline: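 Human umbilical vein endothelial cells co-cultured with peripheral blood mononuclear cells, SAg system. E-selectin is measured by ELISA 24 h after dosing and fitted bidirectionally against DMSO. Cytotoxicity is checked by SRB staining of parallel cultures.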

Read-out in test [3]: Monokine induced gamma interferon (MIG), CXCL9 (gene 4283)
Description: BSK_SAg_MIG: BioMAP Diversity Plus: SAg Assay for Monokine induced gamma interferon (MIG) Biomarker Activity (AID 2283092). To be noted: primary human HUVEC with PBMC; actives raise or lower the signal. The method, boiled down:
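HUVEC plus human PBMC co-culture, chemicals dosed and MIG (CXCL9) quantified by ELISA at 24 h. Bidirectional curve fitting against DMSO as negative control and baseline, so both gain and loss of signal count as activity.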

The nature of test [4]: BSK_SAg_PBMCCytotoxicity: PBMC Cytotoxicity Assessment in the BioMAP Diversity Plus: SAg Assay (AID 2283093).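 Also: fitted both ways against DMSO so a hit may be loss or gain of signal.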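 As to AC50: PBMC superantigen activated with SEB plus TSST-1 one hour after compound addition.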 To be noted: primary human HUVEC with PBMC. In outline: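 PBMC viability by Alamar Blue reduction, fluorescence read at 546/580 nm after 6 h dye exposure. Cells were dosed 1 h before SEB plus TSST-1 activation (20 ng/mL final each), then held 90 h; endothelial/PBMC human co-culture.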

Read-out in test [5]: Interleukin-8 (IL8), CXCL8 (gene 3576)
Description: BSK_SAg_IL8: BioMAP Diversity Plus: SAg Assay for Interleukin-8 (IL8) Biomarker Activity (AID 2283094). To be noted: primary human HUVEC with PBMC; actives raise or lower the signal. The method, boiled down:
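Primary human endothelial cells with PBMC, exposed 24 h; IL-8 determined by ELISA, analysed bidirectionally relative to DMSO.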

Test [6] is described as follows: BSK_SAg_Proliferation: Cell Proliferation Assessment in the BioMAP Diversity Plus: SAg Assay (AID 2283095).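 Also: relative cell number as total protein by SRB absorbance in sub-confluent culture.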 The note with it: primary human HUVEC with PBMC. The method, boiled down: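 A human primary co-culture of umbilical vein endothelium and blood mononuclear cells receives compound; relative cell number is quantified at 96 h by SRB staining and 560 nm absorbance, with DMSO-referenced bidirectional curve fitting.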

Test [7] in a line: BSK_SAg_SRB: Viability Assessment in the BioMAP Diversity Plus: SAg Assay (AID 2283096).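 Also: cells read one day after compound addition; hits may be either gain or loss of signal compared with DMSO.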 To be noted: primary human HUVEC with PBMC. In outline: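 Compounds were added to a human vascular co-culture of umbilical vein endothelium and PBMC. After 24 h, parallel cultures were fixed with 10% TCA, stained with 0.1% sulforhodamine B and read at 560 nm. Gain or loss of signal was fitted relative to DMSO.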

Values joined by “and” are separate entries in the source; they are usually repeats but may differ in a detail not shown here. Identical values can stand only once. Some compounds were tested as several samples or in several runs, with calls that do not always agree. Active and inactive are the calls of the source. The calls were made as follows: active = hit-call score of the fitted dose curve at least 0.9, where 1 is the maximum; inactive = score below 0.9.

E-selectin (Homo sapiens), sequence (P16581 whole entry, looked up): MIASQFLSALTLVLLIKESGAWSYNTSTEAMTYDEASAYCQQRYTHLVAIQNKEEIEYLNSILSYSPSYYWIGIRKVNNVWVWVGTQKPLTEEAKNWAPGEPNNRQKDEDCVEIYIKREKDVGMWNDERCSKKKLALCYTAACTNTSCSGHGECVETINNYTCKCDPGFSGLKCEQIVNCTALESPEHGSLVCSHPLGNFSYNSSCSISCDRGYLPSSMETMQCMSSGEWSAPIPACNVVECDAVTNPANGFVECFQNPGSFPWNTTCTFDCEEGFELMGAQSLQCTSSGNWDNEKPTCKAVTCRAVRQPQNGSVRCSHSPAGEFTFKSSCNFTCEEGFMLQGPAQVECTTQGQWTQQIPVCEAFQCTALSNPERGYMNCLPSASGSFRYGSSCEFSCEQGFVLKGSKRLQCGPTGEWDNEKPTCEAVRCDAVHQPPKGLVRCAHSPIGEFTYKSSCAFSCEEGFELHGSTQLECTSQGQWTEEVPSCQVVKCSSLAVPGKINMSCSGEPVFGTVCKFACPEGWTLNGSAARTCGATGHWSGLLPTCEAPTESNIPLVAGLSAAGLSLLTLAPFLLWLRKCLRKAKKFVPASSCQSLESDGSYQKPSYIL

For `OCC(F)(F)C(F)(F)C(F)(F)C(F)(F)C(F)(F)C(F)(F)F`, the outcome in test [1], in test [2], in test [3], in test [4], in test [5] and in test [6] was inactive. Moreover, in test [7], the result was inactive.

Consider `O=C(O)C=C(C(F)(F)F)C(F)(F)F`, for which the half-maximal activity concentration (AC50) was 18.8 µM (active) in test [1]; 26.8 µM (active) and 22.9 µM (active) in test [2]; 30 µM (active) and 20 µM (active) in test [5]; 43 µM (active) and 27.2 µM (active) in test [6]. The outcome in test [1], in test [3], in test [4] and in test [7] was inactive.

Turning to `C=CC/C=C/C/C=C/C/C=C/C`, the outcome in test [1], in test [2], in test [3], in test [4], in test [5] and in test [6] was inactive. The result in test [7] was inactive.

With `FC(F)(F)C(F)(F)C(F)(F)C(F)(F)C(F)(F)C(F)(F)CC1CO1` (configuration not stated), the result in test [1], in test [2], in test [3], in test [4], in test [5] and in test [6] was inactive. Besides, the outcome in test [7] was inactive.

In the case of `CCc1c(Br)c(Br)c(Br)c(Br)c1Br`, the result in test [1], in test [2], in test [3], in test [4], in test [5] and in test [6] was inactive. The outcome in test [7] was inactive.

With `O=S(=O)(OCCOC(F)(F)F)C(F)(F)F`, the outcome in test [1], in test [2], in test [3], in test [4], in test [5] and in test [6] was inactive. Further, the outcome in test [7] was inactive.

For `CCCCCCC(C)OC(=O)CCCCC(=O)OC(C)CCCCCC` (configuration not stated), the outcome in test [1], in test [2], in test [3], in test [4], in test [5] and in test [6] was inactive. Also, in test [7], the result was inactive.

With `O=C(O)C(F)(F)C(F)(F)C(F)F`, the result in test [1], in test [2], in test [3], in test [4], in test [5] and in test [6] was inactive. In addition, in test [7], the outcome was inactive.

As to `FC(F)(F)C(F)(F)C(F)(F)C(F)(F)CCI`, the outcome in test [1], in test [2], in test [3], in test [4], in test [5] and in test [7] was inactive. The half-maximal activity concentration (AC50) was 41.9 µM (active) in test [4] and 30 µM (active) in test [6].

Take `FC(F)(F)C(F)(F)C(F)(F)C(F)(F)C(F)(F)C(F)(F)C(F)(F)C(F)(F)F`: the outcome in test [1], in test [2], in test [3], in test [4], in test [5] and in test [6] was inactive. Further, the result in test [7] was inactive.

Take `CCCCCCCOC(=O)c1ccccc1C(=O)OCCCCCCC`: the result in test [1], in test [2], in test [3], in test [5], in test [6] and in test [7] was inactive. Further, the concentration at half-maximal activity (AC50) in test [4] was 3.28 µM (active).

Regarding `N=C(N)C(F)(F)C(F)(F)C(F)(F)C(F)(F)C(F)(F)C(F)(F)C(F)(F)F`, the AC50 in test [1] is 55 µM (active); in test [2], 48.3 µM (active); in test [3], 55.4 µM (active); in test [4], 45.9 µM (active) and 55.1 µM (active); in test [5], 55.1 µM (active); in test [6] it was 45 µM (active) and 47.4 µM (active). The half-maximal activity concentration (AC50) in test [7] is 53 µM (active). Besides, the result in test [1], in test [2], in test [3], in test [5] and in test [7] was inactive.

With `NC(=O)C(F)(F)C(F)(F)C(F)(F)C(F)(F)F`, the result in test [1], in test [2], in test [3], in test [4], in test [5] and in test [6] was inactive. The outcome in test [7] was inactive. In test [6], the concentration at half-maximal activity (AC50) is 30 µM (active).

`FC(F)(F)C(F)(F)CNCC(F)(F)C(F)(F)F`: the outcome in test [1], in test [2], in test [3], in test [4], in test [5] and in test [6] was inactive. For the same molecule, in test [7], the outcome was inactive.

As for `CS(C)(=O)=O`, the outcome in test [1], in test [2], in test [3], in test [4], in test [5] and in test [6] was inactive. Moreover, the result in test [7] was inactive.

As to `O=C(O)C(F)(F)C(F)(F)C(F)(F)C(F)(F)C(F)(F)C(F)(F)C(F)(F)C(F)(F)C(F)(F)C(F)(F)C(F)(F)C(F)(F)C(F)(F)F`, the outcome in test [1], in test [2], in test [3], in test [4], in test [5] and in test [6] was inactive. Besides, the result in test [7] was inactive.

For `CC(C)(C)C(=O)CC(=O)C(F)(F)C(F)(F)C(F)(F)F`, the outcome in test [1], in test [2], in test [3], in test [4], in test [5] and in test [6] was inactive. The outcome in test [7] was inactive. Moreover, the concentration at half-maximal activity (AC50) was 41.1 µM (active) in test [2] and 53.9 µM (active) in test [4].

For the molecule `O=C(O)C(F)(F)C(F)(F)C(F)(F)C(F)(F)C(F)(F)C(F)(F)C(F)(F)C(F)(F)C(F)(F)C(F)F`, the concentration at half-maximal activity (AC50) in test [1] is 44.9 µM (active) and 46 µM (active); in test [2], 54.2 µM (active); in test [5], 41.6 µM (active) and 47.9 µM (active); in test [6] it was 47.8 µM (active) and 54.6 µM (active); in test [7], 47.3 µM (active) and 45.8 µM (active). Besides, the result in test [2], in test [3] and in test [4] was inactive.

As a reminder, the AC50 is the concentration at which the activity in the assay is half-maximal.
